Each structure is given as a SMILES string. Screen size: about 370,000 compounds; about 3,100 (0.84%) were called active.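 How the source made its calls: active means inhibition above the mean of compounds lying between control limits plus 3 SD, set per campaign (cut at about 8.5% in these data); inactive means the rest.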 Only a selection was taken, and actives are over-represented in it overall.

Disintegrin and metalloproteinase domain-containing protein 17 (Homo sapiens), sequence (P78536 215-824 limits assumed): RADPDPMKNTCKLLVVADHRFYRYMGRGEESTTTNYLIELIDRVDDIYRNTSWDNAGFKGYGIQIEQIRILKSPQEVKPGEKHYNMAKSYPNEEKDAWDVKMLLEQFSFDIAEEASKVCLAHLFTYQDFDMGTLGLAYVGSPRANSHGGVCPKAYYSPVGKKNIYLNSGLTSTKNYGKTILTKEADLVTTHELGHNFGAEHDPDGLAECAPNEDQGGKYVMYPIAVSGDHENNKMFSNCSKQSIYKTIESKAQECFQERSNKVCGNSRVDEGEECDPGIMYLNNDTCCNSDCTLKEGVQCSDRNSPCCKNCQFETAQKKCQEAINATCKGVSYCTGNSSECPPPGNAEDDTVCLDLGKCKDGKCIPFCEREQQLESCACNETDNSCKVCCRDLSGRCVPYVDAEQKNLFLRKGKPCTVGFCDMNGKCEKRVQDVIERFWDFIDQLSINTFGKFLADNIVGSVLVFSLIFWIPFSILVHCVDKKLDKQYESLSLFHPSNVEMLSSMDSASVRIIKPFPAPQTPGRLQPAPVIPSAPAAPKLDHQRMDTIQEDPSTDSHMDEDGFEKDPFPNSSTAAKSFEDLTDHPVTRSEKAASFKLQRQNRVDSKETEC

This experiment concerns the target Disintegrin and metalloproteinase domain-containing protein 17 (Homo sapiens) (UniProt P78536). Kind of experiment: ADAM17 inhibitors, primary screen, biochemical, QFRET (AID 720648).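 Further: 0% = DMSO-only wells as the low control.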 The note with it: recombinant ADAM17, EDANS/DABCYL FRET peptide cleavage; at 6.95 µM; active compounds read high.
The term inhibition denotes the change of the read-out against control, counted positive when it falls. Turning to `O=C(CN1CCCCCC1)Nc1ccc(S(=O)(=O)N2CCCCC2)cc1`, the inhibition was -1.57% (inactive).
With `N#C/C(=C\c1cccnc1)C(=O)Nc1ccc(SC(F)F)cc1`, the inhibition was 2.16% (inactive).
As for `COc1ccc(Cn2cc(CN3[C@@H](CC(C)C)COc4cc(Br)ccc4S3(=O)=O)nn2)cc1`, the inhibition was 1.7% (inactive).
For `CCN=C1SC(CC(=O)Nc2ccc(C)cc2)C(=O)N1CC` (centres undefined), the inhibition was -7.43% (inactive).
The value for `CCc1cccc(NC(=O)COC(=O)C2CCN(c3ccc(C(F)(F)F)cn3)CC2)c1` was 8.96% (active); that for `CC(C)CNc1cccc2c1S(=O)(=O)N(Cc1cn(Cc3ccccc3C(F)(F)F)nn1)Cc1ccccc1O2` was -9.08% (inactive); that for `COC(=O)[C@]12C[C@H](CC(=O)NCC34CC5CC(CC(C5)C3)C4)C(=O)N(Cc3ccc(Cl)cc3Cl)C1=C[C@H](COCc1ccccc1)O[C@@H]2C` was -3.09% (inactive).
The same measure for `COc1cccc(NC(=O)C/C(C)=N/NC(=O)C2CCCCC2)c1`: -3.38% (inactive).
For `CCOC(=O)[C@@]12CN(C(=O)OC(C)(C)C)CC=C1N(Cc1ccc(OC)cc1)C(=O)[C@H]2CC(=O)NCc1ccc(OC)c(OC)c1`, the inhibition was 1.15% (inactive).
The value for `O=C(NCC1COc2ccccc2O1)c1ccc(NC(=O)c2cc(F)ccc2F)cc1` (centres undefined) was 2.47% (inactive); that for `CC1Cc2ccccc2N1S(=O)(=O)c1cccc(C(=O)NCC(c2ccco2)N2CCCC2)c1` (centres undefined) was -2.28% (inactive).
The same measure for `CCCN(CC(=O)NC(=O)NC1CCCCC1)CC(=O)Nc1cc(Cl)ccc1Cl`: 9.13% (active); for `COc1ccnc(C(=O)N2CCC(Oc3cccnc3)CC2)c1`: 1.66% (inactive); for `CCOC(=O)c1c(Cc2ccc(Cl)cc2)c[nH]c1C`: 11.1% (active).
The same measure for `CCC(C)[C@@H](C(=O)OC)N(CCc1cn(Cc2ccccc2)nn1)S(=O)(=O)c1ccccc1Br` (some centres undefined): 6.37% (inactive).
Take `CCCC(=O)Nc1cccc(NC(=S)NC(=O)C(C)Oc2ccc(Cl)cc2Cl)c1` (centres undefined): the inhibition was 2.78% (inactive).
The same measure for `Cn1c(=O)c2c(nc(N/N=C/c3cccs3)n2Cc2ccc(Br)cc2)n(C)c1=O`: 9.47% (active); for `CNC(=O)C[C@H]1C(=O)N(c2ccc(OC)cc2)C[C@@H]1Cc1ccccc1`: -1.23% (inactive); for `Cn1c(Nc2ccccc2)cc(=O)n(C)c1=O`: -0.84% (inactive).
`O=C1[C@H]2[C@@H](c3ccc(Cl)cc3)N3C(=O)N(c4cccc(F)c4)C(=O)[C@@]3(Cc3ccccc3)[C@H]2C(=O)N1C1CCCCC1`: the inhibition is -3.52% (inactive).
The value for `COc1ccc(-n2c(SCC(=O)Nc3ccc4cn[nH]c4c3)nnc2-c2cccnc2)cc1` was 2.47% (inactive); that for `C#CCNC(=O)C[C@H]1C[C@@]2(C(=O)OC)C(=C[C@H](C(C)C)O[C@@H]2C2CC2)N(Cc2ccco2)C1=O` was -2.14% (inactive).
The same measure for `CCC(=O)OCc1c(C(F)(F)F)nn(C)c1Oc1cccc(C(F)(F)F)c1`: -2.77% (inactive).
The value for `O=C(Nc1nc2ccc(Cl)cc2s1)c1cc(-c2ccc(Cl)cc2)nc2ccccc12` was -5.76% (inactive).
As to `CC(=O)Nc1ccc(S(=O)(=O)Oc2ccc(Br)cc2C(=S)N2CCOCC2)cc1`, the inhibition was 9.15% (active).
In the case of `COc1cccc(N(C)C(=O)[C@@H](C)[C@@H](O)c2ccc3ccccc3c2)c1`, the inhibition is -0.07% (inactive).
On to `COc1cc(C2C(C(=O)c3ccco3)=C(O)C(=O)N2c2cc(C)on2)ccc1OCc1ccccc1` (centres undefined), for which the inhibition was -1.07% (inactive).
The value for `O=C(CSc1nc2ccc(Nc3nc(N4CCOCC4)nc(N4CCOCC4)n3)cc2s1)NCc1ccco1` was -1.45% (inactive); that for `Cc1ccc(-n2c(COc3ccccc3)nnc2SCC(=O)Nc2ccc3c(c2)OCCO3)cc1` was 10.3% (active).
Regarding `Cc1ccc(-c2nnc(SCC(=O)Nc3ccc(Oc4ccccc4)cc3)n2Cc2ccco2)cc1`, the inhibition was 9.36% (active).
The value for `CC(C)C(C#CC1CC1)N(Cc1ccc2c(c1)OCO2)C(N)=NC(=O)/C=C/c1cccc(C(F)(F)F)c1` (centres undefined) was -3.71% (inactive); that for `CCCCNC(=O)C[C@@H]1C(=O)N(CCc2ccc(Cl)cc2)C2=CCCC[C@]21C(=O)OCC` was -1.53% (inactive); that for `CC1Cc2ccccc2N1C(=O)CSc1nc2ccccc2o1` (centres undefined) was 2.14% (inactive).
The same measure for `COC(=O)c1cccc(Cn2ccc3ccc(-c4ccc5ccn(C(=O)c6ccccc6C)c5c4)cc32)c1`: -5.84% (inactive); for `O=C(COC(=O)C1(c2ccc(F)cc2)CCCC1)N1CCNC1=O`: -6.77% (inactive); for `COC(=O)N(C)C[C@@H]1OCc2cnnn2CCCC(=O)N([C@@H](C)CO)C[C@@H]1C`: 8.71% (active).
With `CCC(c1ccc(NC(=O)OC(C)(C)C)cc1)c1cc(OC)cc(OC)c1` (centres undefined), the inhibition is 3.59% (inactive).
For the compound `COc1ccc(-n2c(SCC(=O)Nc3ccc4c(c3)OCCO4)nnc2-c2ccc(Cl)cc2)cc1`, the inhibition was 4.24% (inactive).
Turning to `COCCCNC(=O)/C(C#N)=C/c1c(N2CCCCCC2)nc2ccccn2c1=O`, the inhibition was -451% (inactive).
The same measure for `O=C(CSc1nnc(-c2ccccc2)n1Cc1ccco1)Nc1ccccc1-c1ccccc1`: 3.73% (inactive); for `NS(=O)(=O)c1ccc(NC(=O)COC(=O)C2(c3ccc(F)cc3)CCCC2)cc1`: 10.8% (active); for `COc1cccc(Cn2cc(COC(=O)Nc3ccc(F)cc3)nn2)c1`: -1.05% (inactive).
The same measure for `C[C@]12c3[nH]c4ccc(Cl)cc4c3CCN1C(=O)[C@@H](CC(=O)NCCCn1ccnc1)C[C@@H]2C(=O)N1CCOCC1`: 4.49% (inactive); for `CN(C)c1ccc(NC(=S)N(CCc2ccccc2)C2CC(=O)N(c3c(Cl)cccc3Cl)C2=O)cc1` (centres undefined): 2.09% (inactive).
With `N#Cc1nc(Cc2cccc3ccccc23)oc1NCc1ccc2c(c1)OCO2`, the inhibition is 9.51% (active).
On to `CCN(c1ccc(NC(=O)COC(=O)CCc2nc3ccccc3n2-c2ccccc2)cc1)C(C)C`, for which the inhibition is 4.08% (inactive).
The value for `C=CC(COCc1ccccc1)N(CC(=O)OC)S(=O)(=O)c1cc(Br)ccc1OC` (centres undefined) was 9.3% (active); that for `O=C(NC1CCC1)c1ccc(C#CC2CC2)cn1` was -2.55% (inactive).
The value for `COCCCNC(=O)C[C@H]1C[C@@]2(C(=O)OC)C(=C[C@H](C(C)(C)C)O[C@@H]2C)N(Cc2ccc(Cl)cc2Cl)C1=O` was 3.29% (inactive).

The values above are taken from PubChem BioAssay AID720648 (The Scripps Research Institute Molecular Screening Center, 2013).
